Yp Topo-I inh = blocks Yersinia pestis topoisomerase I activity. Y. pestis Topo-I cleavage product accumulation, plate reader. activity, % at 10 µM. hit rate 0.064% among 360,000; in the data active means activity above about 50%, passing the limit was not always enough
SSB-PriA inh = inhibitors of Klebsiella pneumoniae PriA binding to SSB C-terminal tail | AlphaScreen SSBct-PriA binding, biotinylated peptide | inhibition, % at 33 µM | hit rate 0.6% among 430,000; in the data active means inhibition mostly above about 37%, no sharp cut-off; inactive means mostly below about 20%
3CLpro inhibitor = SARS-CoV 3CLpro protease inhibition; P0C6X7; recombinant SARS-CoV 3CLpro, quenched FRET peptide cleavage; inhibition, % at 6 µM; hit rate 0.14% among 290,000; AID 1706; in the data active means inhibition above about 12%
MazEF act = activators of E. coli MazEF toxin-antitoxin RNase; P0AE70; FAM/BHQ RNA-DNA oligo cleavage fluorescence, 5 h; activation, % at 20 µM; hit rate 0.32% among 350,000; AID 504720; in the data active means activation above about 50%
Target sequence (P0AE70 whole entry, looked up): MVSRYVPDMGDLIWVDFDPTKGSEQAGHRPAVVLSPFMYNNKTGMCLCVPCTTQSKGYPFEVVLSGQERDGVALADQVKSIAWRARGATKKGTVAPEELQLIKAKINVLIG
Each line names hits and unclear results; the compound was inactive in the other large screens; ! = not active in a repeat. Compounds with a hit are over-represented: about 0.9% of the library has one in this group of screens.

CCn1c(C)cc(C=C2C(=O)c3ccccc3C2=O)c1C	MazEF act 78.7
CC(Nc1cccc2ccccc12)C(=O)NN=Cc1ccccn1 (configuration not stated)	SSB-PriA inh 85.1 (no result: Yp Topo-I inh, 3CLpro inhibitor, MazEF act)
O=C(CC(c1ccccc1)c1ccccc1)N1CCOCC1CO (configuration not stated)	none (no result: Yp Topo-I inh, 3CLpro inhibitor, MazEF act)
COc1ccc(C(=O)CN2CCN(CCN3C(=O)c4cccc5cccc(c45)C3=O)CC2)cc1	SSB-PriA inh 62! (no result: 3CLpro inhibitor)
Nc1nc2ccc(C(=O)O)cc2s1	SSB-PriA inh 89! (no result: Yp Topo-I inh, 3CLpro inhibitor, MazEF act)
COC(=O)C1=C(c2ccc(F)cc2OCc2ccccc2)C[C@@H]2CC[C@H]1N2C(=O)NCc1ccc(N(C)C)cc1	SSB-PriA inh 45.9 (no result: 3CLpro inhibitor)
Cc1cc(SCC(=O)Nc2ccc3c(c2)OCCO3)nc2ccccc12	none (no result: Yp Topo-I inh, 3CLpro inhibitor, MazEF act)
Cc1cc(C)cc(N2C(=O)NC(=O)/C(=C\c3cccn3-c3ccccc3)C2=O)c1	Yp Topo-I inh 53.2
CCOc1cccc(C2C(C(=O)c3ccc(C)o3)=C(O)C(=O)N2c2nccs2)c1 (configuration not stated)	MazEF act active
O=C(CSCC(=O)Nc1ccccc1)N/N=C/c1c(O)ccc2ccccc12	MazEF act 86 (no result: SSB-PriA inh)
O=C(Nc1nc(-c2ccccn2)cs1)C1CCCCN1S(=O)(=O)c1cccs1 (configuration not stated)	SSB-PriA inh 104.0 (no result: Yp Topo-I inh, 3CLpro inhibitor, MazEF act)
O=C(Nc1nc(-c2ccccn2)cs1)C1CC1c1ccco1 (configuration not stated)	SSB-PriA inh 98.8 (no result: Yp Topo-I inh, 3CLpro inhibitor, MazEF act)
Cc1csc(NC(=O)C2CCCCN2S(=O)(=O)c2ccccc2)n1 (configuration not stated)	none
O=[N+]([O-])c1cc(O)cc2cccnc12	none (no result: Yp Topo-I inh, 3CLpro inhibitor, MazEF act)
O=C(NCC1CCN(Cc2cccs2)CC1)c1ccc(F)c(F)c1	none (no result: Yp Topo-I inh, 3CLpro inhibitor, MazEF act)
NC(=O)c1cc2ccc(O)cc2oc1=NCc1ccccc1	MazEF act 785.0
CCN(CC)S(=O)(=O)c1ccc(Cl)c(C(=O)Nc2ccc(Cl)cc2[N+](=O)[O-])c1	SSB-PriA inh 42.8
O=C(NC1CCN(C(=O)Nc2cccc(F)c2)CC1)c1ccco1	SSB-PriA inh 57.6
Cc1ccc(O)c(Nc2nc(-c3ccccc3)nc3ccccc23)c1	none
Cc1cc(C)cc(N=C2NC(=O)/C(=C/c3cccs3)S2)c1	none
CC(=O)c1ccc(N2CCN(C(=O)c3cc4c(C)nc5ccccc5c4o3)CC2)cc1	MazEF act 55.9
Cn1cccc1Cc1nnc(SCC(=O)Nc2ccc3c(c2)OCCO3)n1-c1ccc(Cl)cc1	SSB-PriA inh 80.1 (no result: Yp Topo-I inh, 3CLpro inhibitor, MazEF act)
COC1(CNS(=O)(=O)CC23CCC(CC2=O)C3(C)C)CCSC1 (configuration not stated)	SSB-PriA inh 40 (no result: Yp Topo-I inh, 3CLpro inhibitor, MazEF act)
Cn1ccnc1SCc1cc(=O)c(OC(=O)c2ccco2)co1	none (no result: Yp Topo-I inh, 3CLpro inhibitor, MazEF act)
CS(=O)(=O)c1ccc(CC(=O)Nc2nnc(-c3ccccc3Cl)o2)cc1	none (no result: Yp Topo-I inh, 3CLpro inhibitor, MazEF act)
Cc1ccc2nc(N3C(=O)C(O)=C(C(=O)c4cc5ccccc5o4)C3c3cccs3)sc2c1 (configuration not stated)	MazEF act 80
Nc1ccc(N=Nc2ccccc2)cc1	none
O=C(c1ccco1)N1CCN(C(=O)N(c2ccccc2)c2ccccc2)CC1	none (no result: Yp Topo-I inh, 3CLpro inhibitor, MazEF act)
COC(=O)C1=C(c2ccccc2OCc2ccccc2)C[C@@H]2CC[C@H]1N2C(=O)NCc1ccc(N(C)C)cc1	SSB-PriA inh 53.0 (no result: 3CLpro inhibitor)
O=[N+]([O-])c1ccc(Sc2cccc3cccnc23)c([N+](=O)[O-])c1	SSB-PriA inh 86.9
CCN1C(=O)/C(=C2/C=Cc3ccccc3N2C)OC1=S	MazEF act 113
CCN(CC)c1ccc2nc3c4ccccc4c(=O)cc-3oc2c1	none (no result: Yp Topo-I inh)
O=C(CCS(=O)(=O)c1ccc(Cl)cc1)Nc1nnc(Cc2ccc3c(c2)OCO3)o1	none (no result: Yp Topo-I inh, 3CLpro inhibitor, MazEF act)
COc1ccc(-c2ccc(S(=O)(=O)N[C@@H](Cc3ccccc3)C(=O)O)cc2)cc1	none (no result: Yp Topo-I inh, 3CLpro inhibitor, MazEF act)
O=C(CN1CC(=O)Oc2ccccc21)OCC(=O)c1ccccc1	SSB-PriA inh 92
O=C(NCCC(O)c1ccc2c(c1)OCO2)c1ccc(Cl)s1 (configuration not stated)	SSB-PriA inh 37.0 (no result: Yp Topo-I inh, 3CLpro inhibitor, MazEF act)
CC(C)OC(=O)c1nn2c(C(F)(F)F)cc(-c3ccc(Br)o3)nc2c1Br	MazEF act 350.7
Cc1ccc(Cn2c(SCC(=O)N3CC(=O)Nc4ccccc43)nc3ccccc3c2=O)cc1	none
COc1ccc(CC2(C)OC(c3ccc([N+](=O)[O-])cc3)=NN2C(C)=O)cc1 (configuration not stated)	SSB-PriA inh 44.8
Cc1ccc(-c2cn(C[C@H]3CC[C@@H]([C@@H]4CC[C@H](Cn5cc(-c6ccc(C)cc6)nn5)O4)O3)nn2)cc1	none
CCCNC(=O)c1ccc2nc(N)sc2c1	SSB-PriA inh 87 (no result: Yp Topo-I inh, 3CLpro inhibitor, MazEF act)
CCn1c(=O)c(C(=O)Nc2ccc3c(c2)OCCO3)c(O)c2sccc21	none (no result: Yp Topo-I inh, 3CLpro inhibitor, MazEF act)
O=C(CN1CC(=O)Oc2ccccc21)OCC(=O)c1ccc(Cl)cc1	none (no result: Yp Topo-I inh, 3CLpro inhibitor, MazEF act)
Cc1cc(NC(=O)CSc2nc3ccccc3cc2C#N)no1	MazEF act 54.9
O=c1cccnn1CCN1CCN(S(=O)(=O)Cc2cc(F)ccc2F)CC1	none (no result: Yp Topo-I inh, 3CLpro inhibitor, MazEF act)
O=C(C1CCC1)N1CCc2cc(S(=O)(=O)N3CCCCC3)ccc21	none
Cc1ccccc1NC(C)C(=O)N/N=C/c1ccccn1 (configuration not stated)	none (no result: Yp Topo-I inh, 3CLpro inhibitor, MazEF act)
O=C(CSc1nc2ccsc2c(=O)n1-c1cccc(Cl)c1Cl)NCc1ccccc1Cl	none (no result: Yp Topo-I inh, 3CLpro inhibitor, MazEF act)
Cc1ccccc1-c1nc(P(=O)(c2ccccc2)c2ccccc2)c(N2CCOCC2)o1	Yp Topo-I inh 53
Cc1cccc(-n2c(C)cc(C=C3C(=O)c4ccccc4C3=O)c2C)c1	MazEF act 596.6
COC(=O)CSc1nc2cc(C)ccc2cc1C#N	MazEF act 260.4
CN(CC(=O)Nc1ccccc1-c1ccccc1)C1CCCCC1	Yp Topo-I inh 58.4
Cc1cc(N=Nc2ccc(Cl)cc2)cc(CN2CCOCC2)c1O	SSB-PriA inh 49.1
COc1ccc2sc(N(CCCN3CCOCC3)C(=O)c3cccc([N+](=O)[O-])c3)nc2c1	SSB-PriA inh 47 (no result: Yp Topo-I inh, 3CLpro inhibitor, MazEF act)
O=C(c1cc2ccccc2s1)N1CCC[C@H](Cc2nc(-c3cnccn3)no2)C1	none (no result: Yp Topo-I inh, 3CLpro inhibitor, MazEF act)
O=C(N/N=C/C(Br)=C/c1ccccc1)C(O)c1ccccc1 (configuration not stated)	none
COc1ccc(OC)c2sc(N3CCN(C(=O)c4ccc5c(c4)CCCC5)CC3)nc12	SSB-PriA inh 29.0 (no result: Yp Topo-I inh, 3CLpro inhibitor, MazEF act)
Cc1cc(NC(=O)CSc2nc(-c3ccc(Cl)cc3)cs2)no1	MazEF act 77.4
CN1CCN(C(=O)CN(Cc2ccccc2)S(C)(=O)=O)CC1	none
COCCc1noc(-c2ccc(=O)n(CC(=O)Nc3cccc(Br)c3)c2)n1	none (no result: Yp Topo-I inh, 3CLpro inhibitor, MazEF act)
COC(=O)c1ccc2nc(N)sc2c1	SSB-PriA inh 53 (no result: Yp Topo-I inh, 3CLpro inhibitor, MazEF act)
CCOc1ccccc1NC(=O)c1sc(=S)n(-c2ccc(OC)cc2OC)c1N	none (no result: Yp Topo-I inh, 3CLpro inhibitor, MazEF act)
COCCNC(=O)Cc1ccc(NS(=O)(=O)c2ccc(NC(=O)OC)cc2)cc1	none (no result: Yp Topo-I inh, 3CLpro inhibitor, MazEF act)
O=C(CSCC(=O)Nc1ccccc1)NN=Cc1c(O)ccc2ccccc12	none (no result: Yp Topo-I inh, 3CLpro inhibitor, MazEF act)
O=C(CCc1ccc(-c2ccccc2)o1)Nc1ccccc1[N+](=O)[O-]	SSB-PriA inh 84.0 (no result: Yp Topo-I inh, 3CLpro inhibitor, MazEF act)
O=[N+]([O-])c1cc(F)cc2cccnc12	SSB-PriA inh 54.7 (no result: Yp Topo-I inh, 3CLpro inhibitor, MazEF act)
